Compounds with a hit are over-represented: about 1.3% of the library has one in this group of screens.
MCL1 BIM primary: MCL1-BIM-BH3 interaction inhibition (human). inhibition, % at 10.9 µM. Q07820. 320,000 compounds, 0.68% hits. AID 2057. GST-MCL1 / FITC-Bim-BH3 fluorescence polarization;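 active = inhibition above the mean inhibition of all tested compounds plus 3 SD, set per campaign, cut at about 40% in these data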;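 also: higher means more loss of mP so more displacement of Bim peptide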
GLD-1 RNA inh: GLD-1-TGE RNA interaction inhibition (C. elegans) | Q17339 | purified GLD-1 + fluorescein TGE RNA, fluorescence polarization | inhibition, % at 5.96 µM | 320,000 compounds, 0.44% hits;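 active = percent inhibition above a per-plate cutoff, the plate mean of test compounds plus 3 SD, cut at about 30% in these data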
EBV gp42 inh: inhibitors of Epstein-Barr virus glycoprotein 42; Q1HVG2; Fluorescence polarization binding assay, mP read-out; inhibition, % (tested at 21.74 µM); 220,000 compounds, 0.42% hits; in the data active = inhibition above about 50%
Target sequence (Q1HVG2 whole entry, looked up): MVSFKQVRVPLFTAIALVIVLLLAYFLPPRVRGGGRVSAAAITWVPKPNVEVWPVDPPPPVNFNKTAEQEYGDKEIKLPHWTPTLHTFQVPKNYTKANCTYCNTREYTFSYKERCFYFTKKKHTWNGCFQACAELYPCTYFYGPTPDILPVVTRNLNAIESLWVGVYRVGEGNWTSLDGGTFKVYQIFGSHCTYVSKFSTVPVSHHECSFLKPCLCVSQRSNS
BCLXL inh: blocks human Bcl-xL binding to Bim BH3 peptide | Q07817 | GST-Bcl-xL / FITC-Bim BH3 peptide fluorescence polarization | inhibition, % at 10.9 µM | 320,000 compounds, 0.7% hits | AID 2129;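 active = inhibition above the mean of all tested compounds plus 3 SD, cutoff set per campaign, cut at about 30% in these data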;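 also: inhibitors lower millipolarization by displacing the labeled peptide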
Target sequence (Q07817 whole entry, looked up): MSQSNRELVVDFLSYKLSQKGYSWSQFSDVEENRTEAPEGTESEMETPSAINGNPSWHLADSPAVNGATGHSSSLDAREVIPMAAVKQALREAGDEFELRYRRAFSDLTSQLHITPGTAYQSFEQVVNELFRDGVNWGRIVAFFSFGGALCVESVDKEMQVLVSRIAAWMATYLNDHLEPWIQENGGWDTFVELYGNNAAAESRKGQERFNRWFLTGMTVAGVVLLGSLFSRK
MEX-5 binding: C. elegans MEX-5 TCR-2 RNA binding activity; Q9XUB2; MEX-5/FITC-TCR2 RNA binding, fluorescence polarization; hits give low values; activity score (negative = inhibition of binding), % at 10 µM; 300,000 compounds, 0.38% hits; AID 1832;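 active = inhibition past about -25% in most replicates, and total fluorescence under double the plate's negative control median, limit read from the data; inconclusive = replicates evenly split on the limit, or fluorescence at least double controls; inactive = too little inhibition in most replicates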
BCLXL inh confirm: counter-screen for MCL1 inhibitors: confirmation of human Bcl-xL inhibitors; shares compounds with MCL1 BIM primary; GST-Bcl-xL / FITC-Bim BH3 peptide FP binding; inhibition, % at 10.9 µM; 1,700 compounds, 54% hits; AID 2166;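 active = inhibition above a cutoff equal to the mean inhibition of all tested compounds plus 3 SD, cut at about 30% in these data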
MCL1 BIM confirm: MCL1-BIM-BH3 interaction inhibition, confirmation. GST-MCL1 / FITC-Bim-BH3 fluorescence polarization. shares compounds with MCL1 BIM primary. inhibition, % at 10.9 µM. 1,700 compounds, 61% hits;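 active = inhibition above the average of all tested compounds plus 3 SD, cut at about 40% in these data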
Each line names hits and unclear results; the compound was inactive in the other large screens (follow-up assays come after a bar, where shown).

O=C(O)c1ccc(N=Nc2c(O)ccc3ncccc23)cc1	MCL1 BIM primary 51 (no result: EBV gp42 inh) | BCLXL inh confirm 40 | MCL1 BIM confirm 59
O=C(O)c1ccc(-n2cccc2/C=C2/SC(=O)N(CC(=O)N3CCCC3)C2=O)cc1	MCL1 BIM primary 55 (no result: EBV gp42 inh) | BCLXL inh confirm inactive | MCL1 BIM confirm 50
Nc1ccc(O)c2ccccc12	none (no result: EBV gp42 inh)
O=C(CNC(=O)c1ccc(Br)o1)Nc1cccc(S(=O)(=O)N2CCOCC2)c1	none (no result: EBV gp42 inh)
COC(=O)CCCC1=CC2=C(c3ccccc3)C(=O)C(C)(OC(=O)C3CCCC3)C(=O)C2=CN1CCCCO (stereo unspecified)	none
Cc1ccc(C)c(S(=O)(=O)Nc2cc(SCC(=O)O)c(O)c3ccccc23)c1	none (no result: MEX-5 binding)
COc1cccc(N=Nc2c(N)[nH]n3c(=O)cc(-c4ccccc4)nc23)c1	none
CCOc1ccc(NC(=O)COc2ccc(C(=O)NCc3cccc(OC)c3)cc2OC)cc1	none (no result: EBV gp42 inh, MEX-5 binding)
CCOC(=O)C1=C(C)N=C2c3ccccc3C(=O)C2C1c1ccc(Cl)cc1 (stereo unspecified)	none
CS(=O)(=O)c1ccccc1C(=O)Nc1cccc2ncccc12	none (no result: EBV gp42 inh)
COc1cc(/C=C2\SC(=S)N(c3cccnc3)C2=O)ccc1O	MCL1 BIM primary 60 | BCLXL inh confirm inactive | MCL1 BIM confirm 44
COC(=O)c1cc(S(=O)(=O)NCC2CCN(Cc3cccc(Cl)c3)CC2)c[nH]1	none (no result: EBV gp42 inh)
CCCN1CCC2(CC1)C(C#N)=C(N)Oc1c2sc2nc(C)cc(C)c12	MCL1 BIM primary 70, BCLXL inh 69 | BCLXL inh confirm 45 | MCL1 BIM confirm 46
COc1ccc(Cl)cc1N(CC(=O)N1CCC(C)CC1)S(C)(=O)=O	MCL1 BIM primary 65 | BCLXL inh confirm inactive | MCL1 BIM confirm inactive
O=c1oc2ccccc2cc1-c1nc2ccccc2o1	none (no result: MEX-5 binding)
CCCCC1=CC2=C(c3ccco3)C(=O)C(C)(OC(=O)c3ccc(OC)cc3)C(=O)C2=CN1CCCOC(C)C (stereo unspecified)	MCL1 BIM primary 65, GLD-1 RNA inh 51, BCLXL inh 63 | BCLXL inh confirm 72 | MCL1 BIM confirm 91
O=[N+]([O-])c1ccc(/C=N/n2cnc3ccccc32)s1	MCL1 BIM primary 72.1, BCLXL inh 52.0, MEX-5 binding -41.3 | BCLXL inh confirm 71.2 | MCL1 BIM confirm 76.3
O=C(NNC(=O)c1cccc(-n2cccc2)c1)c1ccccc1	none (no result: EBV gp42 inh, MEX-5 binding)
Cn1nc(-c2ccccc2)c2nc3ccccc3nc21	MCL1 BIM primary 55.4, EBV gp42 inh 126.3, BCLXL inh 55.6, MEX-5 binding inconclusive | BCLXL inh confirm 101.5 | MCL1 BIM confirm 111.1
CCN1CCN(C(=O)Nc2cc(Cl)ccc2OC)CC1	none
O=C(CSc1ccccn1)Nc1ccc2c(c1)C(=O)c1ccccc1C2=O	MCL1 BIM primary 55, EBV gp42 inh 52 | BCLXL inh confirm inactive | MCL1 BIM confirm 60
COC(=O)C1=C(C)N(CCCC(=O)O)C(=O)NC1c1cc2c(cc1[N+](=O)[O-])OCO2 (stereo unspecified)	MCL1 BIM primary 51.7, BCLXL inh 53.5 | BCLXL inh confirm inactive | MCL1 BIM confirm inactive
COc1ccc(Cc2nnc(NC(=O)Cc3cccs3)s2)cc1OC	MCL1 BIM primary 73, EBV gp42 inh 68 | BCLXL inh confirm inactive | MCL1 BIM confirm 80
COc1ccc(C(=O)C[n+]2cc(Br)cc3ccccc32)cc1[N+](=O)[O-]	MCL1 BIM primary 74.8, BCLXL inh 54.0 (no result: EBV gp42 inh) | BCLXL inh confirm inactive | MCL1 BIM confirm inactive
CCSc1nnc(N2C(=O)C(O)=C(C(=O)c3ccco3)C2c2cccc(OC)c2)s1 (stereo unspecified)	MCL1 BIM primary 60, GLD-1 RNA inh 79, BCLXL inh 60 (no result: EBV gp42 inh) | BCLXL inh confirm 65 | MCL1 BIM confirm 76
Cc1ccnc2c(N3C(=O)C4C5c6ccccc6C(c6ccccc65)C4C3=O)cccc12 (stereo unspecified)	none
COc1c(-c2ccc(O)cc2)oc2cc(O)cc(O)c2c1=O	MCL1 BIM primary 43 (no result: MEX-5 binding) | BCLXL inh confirm inactive | MCL1 BIM confirm 86
O=C(COC(=O)c1ccc2ncsc2c1)Nc1cc([N+](=O)[O-])ccc1Cl	MCL1 BIM primary 42.2 (no result: EBV gp42 inh, MEX-5 binding) | BCLXL inh confirm inactive | MCL1 BIM confirm inactive
O=C(O)C1Sc2[nH]c(=O)sc2C2c3ccc(O)cc3OC(=O)C12 (stereo unspecified)	MCL1 BIM primary 82.3, GLD-1 RNA inh 73.0, BCLXL inh 66.8, MEX-5 binding inconclusive | BCLXL inh confirm 45.6 | MCL1 BIM confirm 49.1
Cc1ccccc1OCC(=O)OCC(=O)Nc1ccc(Cl)cn1	none (no result: EBV gp42 inh, MEX-5 binding)
O=C(COC(=O)c1ccc([N+](=O)[O-])s1)Nc1ncc(C(F)(F)F)cc1Cl	MCL1 BIM primary active | BCLXL inh confirm inactive | MCL1 BIM confirm inactive
CSc1sccc1/C=N/O	none
Cc1ccc(OCC(=O)c2c(N)n(C)c(=O)n(C)c2=O)c([N+](=O)[O-])n1	MCL1 BIM primary 72, BCLXL inh 36 (no result: EBV gp42 inh, MEX-5 binding) | BCLXL inh confirm inactive | MCL1 BIM confirm 59
O=C1C(=Cc2ccc(Br)o2)C(=O)c2ccccc21	MCL1 BIM primary 92, EBV gp42 inh 65, BCLXL inh 47 (no result: MEX-5 binding) | BCLXL inh confirm 43 | MCL1 BIM confirm 64
Cc1ccc(-c2ccc(/C=C(\C#N)C(N)=S)n2C)cc1	MCL1 BIM primary 68, BCLXL inh 67 (no result: MEX-5 binding) | BCLXL inh confirm inactive | MCL1 BIM confirm inactive
CC(=O)Nc1ccc(/C=N/NC(=O)c2cc(-c3ccco3)nc3ccccc23)cc1	none
COc1cccc(=O)c2c(C)n(CC(=O)c3ccccc3)c(C)c12	MCL1 BIM primary 47.3 | BCLXL inh confirm inactive | MCL1 BIM confirm inactive
CNc1ccccc(-c2ccc3cc4c(cc3n2)OCO4)c1=O	MCL1 BIM primary 114.0, BCLXL inh 91.3 | BCLXL inh confirm 34.4 | MCL1 BIM confirm inactive
CCCN(C(=O)c1cccc(-n2cccc2)c1)c1c(N)n(Cc2ccccc2)c(=O)[nH]c1=O	none (no result: EBV gp42 inh)
c1ccc(-c2nnc(CN3CCCc4ccccc43)o2)cc1	MCL1 BIM primary 72, BCLXL inh 65 | BCLXL inh confirm 46 | MCL1 BIM confirm 68
CCc1ccc(N2CC(C(=O)OCC(=O)NNC(=O)c3ccccc3)CC2=O)cc1 (stereo unspecified)	none (no result: EBV gp42 inh)
CCOC(=O)c1ccc(NC(=O)NNC(=O)CCc2ccc(OC)cc2)cc1	none (no result: MCL1 BIM primary, GLD-1 RNA inh, EBV gp42 inh, BCLXL inh)
COc1cc(NC(=O)c2noc3c2CCC3)c(OC)cc1Cl	MCL1 BIM primary 50 | BCLXL inh confirm inactive | MCL1 BIM confirm 53
N#CC(C#N)=Cc1c[nH]c(=O)c(C#N)c1Nc1ccccc1	MCL1 BIM primary 55, BCLXL inh 56 (no result: EBV gp42 inh) | BCLXL inh confirm 46 | MCL1 BIM confirm 56
Oc1[nH]c2ccccc2c1C=Nc1ccccc1	none
CSCC(=O)NC1CCCc2c1cnn2-c1ccc(C)c(C)c1 (stereo unspecified)	none (no result: EBV gp42 inh)
N#Cc1cccc(C#N)c1Oc1ccc(N)cc1	none
O=C(COC(=O)c1cc[n+]([O-])cc1)Nc1cc([N+](=O)[O-])ccc1Cl	none (no result: EBV gp42 inh)
COc1ccc(/C=C/c2nc3ccccc3n2Cc2ccc(OC)c(OC)c2)cc1	none
Cc1cc(C)n2c(=O)c3ccc(Cl)cc3nc2c1C#N	MCL1 BIM primary 51 | BCLXL inh confirm inactive | MCL1 BIM confirm inactive
CC1=C/C(=C\c2ccc3c(c2)OCO3)C(=O)S1	none
